Test results taken from the supplement of paper PMC10849652.
Of roughly 7,900 targets only a part is listed; those with a hit were picked by preference. About 0.6% of all pairs of compound and target were hits. Values without a mark were called inactive.

These targets were tested with COC(=O)N[C@@H](C)CNc1nccc(-c2cn(C(C)C)nc2-c2cc(Cl)cc(NS(C)(=O)=O)c2F)n1 [encorafenib] (assay: log2 fold change, soluble protein after heating vs DMSO (PISA); higher = thermal stabilisation; K562 cells, 10 uM, 30 min; active = over 0.2 and 3.5 SD of the protein, either way, in both replicates (recomputed)).
Procedure, shortened: (§1)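 Thermal stability values are relative to control samples and come from duplicates. They are expressed as log2 fold changes. For measurement, K562 cells (2×10^6 cells/mL) received 10 μM compound for 30 min, and aliquots were heated for 3 min over 48°C-58°C, pooled, and extracted at 4°C in PBS with 0.5% NP-40. Soluble protein, the supernatant after 21,000xg for 90 min, was quantified by TMTpro 16plex LC-MS/MS with equalised channel sums.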

Chain of UniProt Q9NZD8 (Q9NZD8 whole entry, looked up): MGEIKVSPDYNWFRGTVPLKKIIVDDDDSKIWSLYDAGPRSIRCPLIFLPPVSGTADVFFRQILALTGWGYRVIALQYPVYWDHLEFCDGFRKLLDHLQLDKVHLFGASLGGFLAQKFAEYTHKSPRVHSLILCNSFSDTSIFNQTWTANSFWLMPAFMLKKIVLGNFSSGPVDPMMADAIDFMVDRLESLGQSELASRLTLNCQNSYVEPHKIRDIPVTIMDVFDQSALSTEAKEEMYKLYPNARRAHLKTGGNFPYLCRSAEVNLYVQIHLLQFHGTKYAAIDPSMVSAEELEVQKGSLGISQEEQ
Chain of UniProt Q9NUY8 (Q9NUY8 whole entry, looked up): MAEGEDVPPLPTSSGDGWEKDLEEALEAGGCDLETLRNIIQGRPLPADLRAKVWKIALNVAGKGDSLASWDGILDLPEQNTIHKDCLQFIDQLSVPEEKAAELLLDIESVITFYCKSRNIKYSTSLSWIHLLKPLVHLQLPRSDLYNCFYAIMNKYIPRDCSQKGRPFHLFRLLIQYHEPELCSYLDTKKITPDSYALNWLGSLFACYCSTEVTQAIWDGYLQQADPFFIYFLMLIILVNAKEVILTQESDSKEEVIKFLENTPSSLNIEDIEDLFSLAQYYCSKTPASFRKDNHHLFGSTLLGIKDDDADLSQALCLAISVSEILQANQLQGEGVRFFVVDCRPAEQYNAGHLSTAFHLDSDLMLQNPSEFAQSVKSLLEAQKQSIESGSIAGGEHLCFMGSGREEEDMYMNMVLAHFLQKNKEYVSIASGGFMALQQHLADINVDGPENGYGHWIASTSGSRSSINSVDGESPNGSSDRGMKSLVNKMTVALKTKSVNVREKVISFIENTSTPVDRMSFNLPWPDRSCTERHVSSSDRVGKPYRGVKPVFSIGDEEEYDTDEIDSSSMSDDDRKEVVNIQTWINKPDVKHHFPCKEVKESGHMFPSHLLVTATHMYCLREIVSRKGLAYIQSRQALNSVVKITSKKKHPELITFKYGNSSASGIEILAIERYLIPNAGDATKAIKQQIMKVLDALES
Chain of UniProt Q9Y5M8 (Q9Y5M8 whole entry, looked up): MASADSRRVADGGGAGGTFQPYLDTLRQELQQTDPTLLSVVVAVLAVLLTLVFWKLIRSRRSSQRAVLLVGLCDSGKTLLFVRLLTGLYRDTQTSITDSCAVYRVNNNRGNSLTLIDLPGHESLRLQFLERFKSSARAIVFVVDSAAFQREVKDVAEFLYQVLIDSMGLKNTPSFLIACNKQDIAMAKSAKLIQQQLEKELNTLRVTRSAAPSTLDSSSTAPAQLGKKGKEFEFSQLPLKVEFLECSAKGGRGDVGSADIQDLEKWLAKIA
Chain of UniProt Q8TC07 (Q8TC07 whole entry, looked up): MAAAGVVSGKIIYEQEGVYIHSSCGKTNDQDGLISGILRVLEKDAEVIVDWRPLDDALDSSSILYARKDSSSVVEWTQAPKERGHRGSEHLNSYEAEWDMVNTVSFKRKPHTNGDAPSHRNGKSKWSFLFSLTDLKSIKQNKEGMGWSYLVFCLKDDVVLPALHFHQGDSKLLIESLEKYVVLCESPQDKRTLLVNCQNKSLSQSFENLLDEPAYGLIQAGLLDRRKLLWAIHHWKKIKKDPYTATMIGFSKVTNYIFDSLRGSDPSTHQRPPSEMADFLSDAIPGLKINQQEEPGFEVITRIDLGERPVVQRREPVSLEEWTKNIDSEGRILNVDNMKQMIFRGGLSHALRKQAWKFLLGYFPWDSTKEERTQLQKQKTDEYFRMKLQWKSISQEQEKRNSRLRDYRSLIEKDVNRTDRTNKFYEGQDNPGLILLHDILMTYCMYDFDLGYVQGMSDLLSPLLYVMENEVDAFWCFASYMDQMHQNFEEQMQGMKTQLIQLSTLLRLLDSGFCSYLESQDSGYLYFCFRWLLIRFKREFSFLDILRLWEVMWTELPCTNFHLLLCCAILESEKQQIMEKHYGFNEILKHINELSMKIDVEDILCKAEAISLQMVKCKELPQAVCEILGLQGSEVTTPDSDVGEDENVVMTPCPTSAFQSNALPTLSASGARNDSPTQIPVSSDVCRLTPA
Chain of UniProt P40763 (P40763 whole entry, looked up): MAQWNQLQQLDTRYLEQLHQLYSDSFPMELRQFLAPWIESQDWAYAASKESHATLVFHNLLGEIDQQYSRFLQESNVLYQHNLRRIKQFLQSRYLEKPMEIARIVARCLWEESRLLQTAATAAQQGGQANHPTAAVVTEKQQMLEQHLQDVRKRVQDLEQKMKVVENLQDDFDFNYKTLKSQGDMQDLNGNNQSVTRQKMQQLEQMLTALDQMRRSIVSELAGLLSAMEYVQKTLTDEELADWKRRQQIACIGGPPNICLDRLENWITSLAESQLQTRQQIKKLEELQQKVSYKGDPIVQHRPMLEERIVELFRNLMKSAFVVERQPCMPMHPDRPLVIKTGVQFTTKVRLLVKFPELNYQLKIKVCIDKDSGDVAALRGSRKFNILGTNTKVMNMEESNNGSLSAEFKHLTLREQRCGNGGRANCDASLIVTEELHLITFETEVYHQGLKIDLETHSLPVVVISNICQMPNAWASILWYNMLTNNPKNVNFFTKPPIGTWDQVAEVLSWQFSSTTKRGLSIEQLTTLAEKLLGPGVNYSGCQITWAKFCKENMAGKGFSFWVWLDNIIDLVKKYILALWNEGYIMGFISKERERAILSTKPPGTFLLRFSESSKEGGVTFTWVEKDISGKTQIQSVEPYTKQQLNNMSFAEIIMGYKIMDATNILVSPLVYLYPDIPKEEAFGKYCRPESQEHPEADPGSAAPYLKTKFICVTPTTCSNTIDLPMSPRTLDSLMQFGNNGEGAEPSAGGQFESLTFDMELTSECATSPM
Chain of UniProt P51692 (P51692 whole entry, looked up): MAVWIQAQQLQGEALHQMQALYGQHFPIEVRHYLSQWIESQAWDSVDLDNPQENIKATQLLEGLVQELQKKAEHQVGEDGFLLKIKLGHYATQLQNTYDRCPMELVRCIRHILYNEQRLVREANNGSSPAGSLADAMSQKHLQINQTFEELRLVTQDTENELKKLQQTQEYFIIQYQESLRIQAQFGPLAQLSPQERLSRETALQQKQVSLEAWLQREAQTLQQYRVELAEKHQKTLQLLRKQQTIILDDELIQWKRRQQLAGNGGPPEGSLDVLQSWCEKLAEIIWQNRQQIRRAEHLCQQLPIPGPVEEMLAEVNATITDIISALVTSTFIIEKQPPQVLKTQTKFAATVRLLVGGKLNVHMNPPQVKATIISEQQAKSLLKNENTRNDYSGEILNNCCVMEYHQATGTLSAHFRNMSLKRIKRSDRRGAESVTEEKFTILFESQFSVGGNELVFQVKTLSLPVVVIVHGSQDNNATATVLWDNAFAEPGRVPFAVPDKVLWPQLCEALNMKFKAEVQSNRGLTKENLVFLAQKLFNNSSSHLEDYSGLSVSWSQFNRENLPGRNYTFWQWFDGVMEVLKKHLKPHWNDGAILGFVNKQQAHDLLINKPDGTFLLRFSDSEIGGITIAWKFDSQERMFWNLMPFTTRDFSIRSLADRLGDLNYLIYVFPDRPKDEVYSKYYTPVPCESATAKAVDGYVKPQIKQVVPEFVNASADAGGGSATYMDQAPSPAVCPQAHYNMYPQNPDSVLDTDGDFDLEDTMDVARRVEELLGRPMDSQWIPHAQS
Chain of UniProt Q96BW9 (Q96BW9 whole entry, looked up): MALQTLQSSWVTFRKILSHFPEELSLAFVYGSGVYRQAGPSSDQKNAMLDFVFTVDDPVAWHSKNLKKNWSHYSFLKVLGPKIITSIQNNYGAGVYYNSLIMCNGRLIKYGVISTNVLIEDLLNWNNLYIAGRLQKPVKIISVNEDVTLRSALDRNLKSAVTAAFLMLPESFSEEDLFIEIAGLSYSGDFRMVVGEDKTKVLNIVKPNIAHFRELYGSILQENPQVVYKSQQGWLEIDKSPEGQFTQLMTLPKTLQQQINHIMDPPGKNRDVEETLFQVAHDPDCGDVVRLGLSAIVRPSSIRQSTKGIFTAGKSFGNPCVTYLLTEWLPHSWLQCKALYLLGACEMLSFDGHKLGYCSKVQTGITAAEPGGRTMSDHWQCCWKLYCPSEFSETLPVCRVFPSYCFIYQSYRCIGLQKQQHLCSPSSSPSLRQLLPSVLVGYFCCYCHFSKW
Chain of UniProt O14975 (O14975 whole entry, looked up): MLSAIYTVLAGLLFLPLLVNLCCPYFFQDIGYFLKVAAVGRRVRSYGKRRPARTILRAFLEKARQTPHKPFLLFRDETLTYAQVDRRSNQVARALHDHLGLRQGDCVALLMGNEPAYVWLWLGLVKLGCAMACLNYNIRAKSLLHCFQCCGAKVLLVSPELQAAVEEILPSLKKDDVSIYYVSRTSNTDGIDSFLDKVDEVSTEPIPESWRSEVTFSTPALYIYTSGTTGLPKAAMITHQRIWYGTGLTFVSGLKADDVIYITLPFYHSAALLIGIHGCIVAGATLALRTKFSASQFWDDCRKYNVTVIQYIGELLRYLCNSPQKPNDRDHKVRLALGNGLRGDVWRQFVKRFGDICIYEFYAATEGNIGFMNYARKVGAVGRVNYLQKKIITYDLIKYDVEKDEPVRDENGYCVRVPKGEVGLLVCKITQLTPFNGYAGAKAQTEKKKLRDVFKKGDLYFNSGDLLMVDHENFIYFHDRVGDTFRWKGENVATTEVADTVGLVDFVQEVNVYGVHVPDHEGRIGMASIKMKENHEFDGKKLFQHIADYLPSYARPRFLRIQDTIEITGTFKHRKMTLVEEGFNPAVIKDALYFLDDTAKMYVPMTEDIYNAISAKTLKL
Chain of UniProt Q86VD7 (Q86VD7 whole entry, looked up): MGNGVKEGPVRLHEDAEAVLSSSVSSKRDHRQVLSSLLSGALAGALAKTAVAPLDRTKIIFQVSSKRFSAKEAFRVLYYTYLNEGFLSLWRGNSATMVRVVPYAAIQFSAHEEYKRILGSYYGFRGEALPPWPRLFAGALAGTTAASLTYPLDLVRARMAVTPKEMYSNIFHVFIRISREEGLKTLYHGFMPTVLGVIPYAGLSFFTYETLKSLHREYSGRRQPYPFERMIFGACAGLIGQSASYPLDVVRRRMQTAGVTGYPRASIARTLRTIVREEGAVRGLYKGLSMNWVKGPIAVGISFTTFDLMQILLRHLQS

Target	log2 fold change
TERF2IP (UniProt Q9NYB0)	-0.011
TGFBR1 isoform 2 (UniProt P36897)	0.041
SLC25A39 (UniProt Q9BZJ4)	0.005
SLC27A2 (UniProt O14975)	0.015
STAT5B (UniProt P51692)	0.073
TBC1D15 isoform 3 (UniProt Q8TC07)	0.068
TELO2 (UniProt Q9Y4R8)	0.049
SQSTM1 (UniProt Q13501)	0.012
TBC1D5 isoform 2 (UniProt Q92609)	0.119
SRI (UniProt P30626)	-0.03
STAT3 (UniProt P40763)	0.077
SRPRA (UniProt P08240)	0.019
TAOK1 (UniProt Q7L7X3)	-0.061
STK26 (UniProt Q9P289)	0.032
STK4 (UniProt Q13043)	0.077
STXBP2 isoform 3 (UniProt Q15833)	0.176
SRPRB (UniProt Q9Y5M8)	-0.013
TIMM29 (UniProt Q9BSF4)	-0.098
SPG11 (UniProt Q96JI7)	-0.094

Target	log2 fold change
SLC25A36 (UniProt Q96CQ1)	-0.055
SLC25A42 (UniProt Q86VD7)	-0.067
TAMM41 isoform 3 (UniProt Q96BW9)	0.01
SRSF4 (UniProt Q08170)	0.154
SNRNP27 (UniProt Q8WVK2)	-0.061
TJP2 isoform 7 (UniProt Q9UDY2)	0.066
STEAP3 isoform 2 (UniProt Q658P3)	0.012
SP100 isoform 4 (UniProt P23497)	-0.06
SPG21 (UniProt Q9NZD8)	-0.022
TIMM44 (UniProt O43615)	0.054
TBC1D23 (UniProt Q9NUY8)	0.079
SPAG9 (UniProt O60271)	0.023
SNRPB2 (UniProt P08579)	-0.037
SNX6 (UniProt Q9UNH7)	0.042
STK25 (UniProt O00506)	0.039
TJP1 (UniProt Q07157)	0.029
STK11IP (UniProt Q8N1F8)	0.265
SUMO1 (UniProt P63165)	-0.029
TM9SF2 (UniProt Q99805)	0.001

The targets below were run with COC(=O)[C@H](CCSC)NC(=O)C1=C(C=C(C=C1)NC[C@H](CS)N)C2=CC=CC=C2 in the same assay as above.
Procedure, shortened: as §1

Target	log2 fold change
TERF2IP (UniProt Q9NYB0)	-0.007
TGFBR1 isoform 2 (UniProt P36897)	-0.055
SLC25A39 (UniProt Q9BZJ4)	0.041
SLC27A2 (UniProt O14975)	-0.034
STAT5B (UniProt P51692)	-0.052
TBC1D15 isoform 3 (UniProt Q8TC07)	-0.003
TELO2 (UniProt Q9Y4R8)	-0.057
SQSTM1 (UniProt Q13501)	0.051
TBC1D5 isoform 2 (UniProt Q92609)	-0.055
SRI (UniProt P30626)	-0.022
STAT3 (UniProt P40763)	-0.012
SRPRA (UniProt P08240)	-0.044
TAOK1 (UniProt Q7L7X3)	-0.018
STK26 (UniProt Q9P289)	0.054
STK4 (UniProt Q13043)	-0.003
STXBP2 isoform 3 (UniProt Q15833)	-0.203
SRPRB (UniProt Q9Y5M8)	-0.064
TIMM29 (UniProt Q9BSF4)	0.13
SPG11 (UniProt Q96JI7)	0.069

Target	log2 fold change
SLC25A36 (UniProt Q96CQ1)	0.162
SLC25A42 (UniProt Q86VD7)	0.083
TAMM41 isoform 3 (UniProt Q96BW9)	-0.007
SRSF4 (UniProt Q08170)	0.023
SNRNP27 (UniProt Q8WVK2)	0.097
TJP2 isoform 7 (UniProt Q9UDY2)	-0.097
STEAP3 isoform 2 (UniProt Q658P3)	0.006
SP100 isoform 4 (UniProt P23497)	0.095
SPG21 (UniProt Q9NZD8)	0.01
TIMM44 (UniProt O43615)	0.007
TBC1D23 (UniProt Q9NUY8)	-0.047
SPAG9 (UniProt O60271)	-0.011
SNRPB2 (UniProt P08579)	0.054
SNX6 (UniProt Q9UNH7)	-0.009
STK25 (UniProt O00506)	0.051
TJP1 (UniProt Q07157)	-0.056
STK11IP (UniProt Q8N1F8)	0.007
SUMO1 (UniProt P63165)	0.028
TM9SF2 (UniProt Q99805)	-0.069
